HT1080 IDH1KD tx: qHTS for induction of synthetic lethality in tumor cells producing 2HG: qHTS for the HT-1080-IDH1KD cell line | HT-1080 IDH1 knockdown viability, ATP luminescence, 48 h | Potency, µM (titrated, usually from 46.1 µM), without a hit: at the top dose activity, negative = toxicity, actives largely listed as cytotoxic | 360,000 compounds, 2% hits | AID 686971, 2013;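 note: 0% = DMSO wells and -100% = cell-free medium wells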
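After a 2 h attachment period, IDH1KD HT-1080 cells took pin-transferred compound for 48 h at 37 °C; ATP-based luminescence after 10 min room-temperature reagent incubation reported viability.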
SW480 rereplic: A quantitative high throughput screen for small molecules that induce DNA re-replication in SW480 colon adenocarcinoma cells. 340,000 compounds, 1.8% hits. AID 624297, 2012. SW480 DNA re-replication, Hoechst DNA content imaging, 48 h. Potency, µM (top dose mostly 46.1 µM), without a hit: at the top dose re-replication activation, actives largely listed as activators; note: % of control where 0% means no effect; nearly all actives have a fitted effect of over 55% in size
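Image-based DNA-content assay: after two days of treatment, nuclei were labelled with the DNA dye Hoechst and imaged, and hits were compounds raising the count of nuclei showing high fluorescence intensity.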
HT1080-NT tox: qHTS for induction of synthetic lethality in tumor cells producing 2HG: qHTS for the HT-1080-NT fibrosarcoma cell line; HT-1080-NT fibrosarcoma viability, CellTiter-Glo ATP luminescence, 48 h; Potency, µM (top dose mostly 46.1 µM), without a hit: at the highest dose activity, negative = less viability, usual class: cytotoxic; 360,000 compounds, 1.6% hits; AID 686970, 2013;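 note: NT is the 2HG producing partner of a matched IDH1 knockdown line; 0% = DMSO-treated cells and -100% = media-only wells without cells; nearly all actives have a fitted effect of over 55% in size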
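Compounds were tested in concentration-response format on HT-1080-NT cells for 48 hours at 37 degrees C. Cell viability came from CellTiter-Glo luminescence; curves were classified by r2, response magnitude and activity.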
KB-V1 MDR tox: qHTS assay for MDR1-selective chemotherapeutics: Primary screen using the drug-selected MDR subline cells KB-V1; KB-V1 MDR cells viability, CellTiter-Glo, 72 h; Potency, µM (highest dose often 46.1 µM), most hits filed as cytotoxic; 400,000 compounds, 3.4% hits; note: % is set by controls: 0 for no effect and ±100 for the full control effect; nearly all actives have a fitted effect of over 60% in size
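KB-V1, DMEM (no phenol red) + 10% FBS; cpd pin-transferred, titration series; 72 h, 37 degrees C; CellTiter-Glo, luminescence. Data normalized, curve-fit.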
KB-3-1 cytotox: qHTS assay for MDR1-selective chemotherapeutics: Primary screen using the parental adenocarcinoma cell KB-3-1 | KB-3-1 viability, CellTiter-Glo ATP luminescence, 72 h | 400,000 compounds, 1.4% hits | Potency, µM (titrated, usually from 46.1 µM), usual class: cytotoxic; note: % is set by controls: 0 for no effect and ±100 for the full control effect; nearly all actives have a fitted effect of over 60% in size
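Luminescent ATP read-out (CellTiter-Glo) measures survival of drug-naive KB-3-1 cells after 72 h compound exposure at 37 °C. Titration series was screened from lowest to highest concentration, with DMSO vehicle plates as background controls.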
MCF10A rereplic: A quantitative high throughput screen for small molecules that induce DNA re-replication in MCF 10a normal breast cells | MCF 10A DNA re-replication, Hoechst nuclear intensity, 48 h | Potency, µM (titrated, usually from 46.1 µM), without a hit: top-dose activity, positive = re-replication, usual class: activators | 350,000 compounds, 2.9% hits | AID 624296, 2012; note: % of control where 0% means no effect; nearly all actives have a fitted effect of over 50% in size
* = called active by the depositor; [ ] = dose if it differs, or a comment. The list is not random: actives were taken first. Their share in the collection is about 8%. Calls come from the whole dose curve; as a rule, active = well fitted curve in the direction sought with a large enough effect; inconclusive = small, poorly fitted or top-dose-only effect, or another doubt; inactive = no such curve, though single readings can be large; an effect the other way counts as inactive or inconclusive. Potency is the fitted concentration of half-maximal effect.

CC1(C)CC(=O)C(N=Nc2ccc(F)cc2)=C(O)C1 was read as HT1080 IDH1KD tx 6%, SW480 rereplic 4%, HT1080-NT tox 4%, KB-V1 MDR tox inactive, KB-3-1 cytotox inactive and MCF10A rereplic 4%.
Screening COc1ccc(/C=N/NC(=O)c2cc(-c3ccccc3OC(C)C)nc3ccccc23)cc1CN1CCOCC1 returned HT1080 IDH1KD tx -24%, SW480 rereplic 27%, HT1080-NT tox -20%, KB-V1 MDR tox inconclusive, KB-3-1 cytotox inactive and MCF10A rereplic 8.2µM*.
For CCOc1ccc(NC(=O)Cn2cc(C(=O)c3cccs3)c3ccccc32)cc1 the results were KB-V1 MDR tox inactive and KB-3-1 cytotox inactive.
For CC1(C(=O)Nc2ccc3c(c2)OCCO3)CSCC(=O)N1CCCn1ccnc1 (configuration not stated) the results were HT1080 IDH1KD tx 17%, HT1080-NT tox 18%, KB-V1 MDR tox inactive and KB-3-1 cytotox inactive.
`COc1cc(C(=O)Nc2ccc(Oc3ncnc4sc(-c5ccccc5)cc34)cc2)cc(OC)c1OC` gave HT1080 IDH1KD tx inconclusive, SW480 rereplic 16%, HT1080-NT tox 6%, KB-V1 MDR tox inconclusive, KB-3-1 cytotox inactive and MCF10A rereplic 8%.
For CCCn1c(C2CCCN2c2nc(-c3ccc(C)cc3)cs2)nc2ccccc21 (configuration not stated) the results were HT1080 IDH1KD tx inconclusive, SW480 rereplic inconclusive, HT1080-NT tox inconclusive, KB-V1 MDR tox inconclusive, KB-3-1 cytotox 18µM* and MCF10A rereplic inconclusive.
CCc1nc(SCC(=O)Nc2ccc3c(c2)OCCO3)c2oc3ccccc3c2n1 was read as HT1080 IDH1KD tx 0%, SW480 rereplic 1%, HT1080-NT tox 2%, KB-V1 MDR tox 21µM*, KB-3-1 cytotox inconclusive and MCF10A rereplic 23µM*.
For CN(C)Cc1csc(NC(=O)Nc2ccccc2Oc2ccccc2)n1 the results were HT1080 IDH1KD tx inconclusive, HT1080-NT tox 16µM*, KB-V1 MDR tox inconclusive and KB-3-1 cytotox inconclusive.
Screening COc1ccc(OC)c(NS(=O)(=O)c2ccc(SC)cc2)c1 returned HT1080 IDH1KD tx inconclusive, SW480 rereplic 13µM*, HT1080-NT tox inconclusive, KB-V1 MDR tox 4.1µM*, KB-3-1 cytotox 7.3µM* and MCF10A rereplic 13µM*.
For Cc1[nH]c2ccccc2c1/C=N/NC(=O)c1cc(-c2ccncc2)nc2ccccc12 the results were HT1080 IDH1KD tx 4.6µM*, SW480 rereplic 13µM*, HT1080-NT tox inconclusive, KB-V1 MDR tox inactive, KB-3-1 cytotox inconclusive and MCF10A rereplic inconclusive.
Screening O=C(NCc1ccccn1)c1cc(-c2ccncc2)nc2ccccc12 returned HT1080 IDH1KD tx -3%, SW480 rereplic 3%, HT1080-NT tox 5%, KB-V1 MDR tox inactive, KB-3-1 cytotox inactive and MCF10A rereplic 3%.
For Cc1cccc(-n2ncc3c(Nc4c(C)cc(C)cc4C)ncnc32)c1 the results were KB-V1 MDR tox inconclusive and KB-3-1 cytotox 9.2µM*.
Screening CS(=O)(=O)Nc1cccc(NC(=O)C2Cc3c(-c4cccc(F)c4)ccnc3O2)c1 (configuration not stated) returned HT1080 IDH1KD tx inconclusive, HT1080-NT tox 2.1µM*, KB-V1 MDR tox inconclusive and KB-3-1 cytotox 6.5µM*.
`CCOC(=O)CS(=O)(=O)c1nc(-c2ccc(F)cc2)cc(C(F)(F)F)n1` gave HT1080 IDH1KD tx 13µM*, SW480 rereplic 21%, HT1080-NT tox 6.5µM*, KB-V1 MDR tox inactive, KB-3-1 cytotox 3.3µM* and MCF10A rereplic 3.7µM*.
COc1ccc(NC(=O)N(Cc2ccc(C)cc2)Cc2ccccn2)c(OC)c1 was read as HT1080 IDH1KD tx -9%, SW480 rereplic -3%, HT1080-NT tox -2%, KB-V1 MDR tox inactive, KB-3-1 cytotox inactive and MCF10A rereplic inconclusive.
Screening CN(C(=O)CSc1ncnc2sccc12)C1CCCCC1 returned HT1080 IDH1KD tx 12%, SW480 rereplic -4%, HT1080-NT tox 13%, KB-V1 MDR tox 5.2µM*, KB-3-1 cytotox inactive and MCF10A rereplic 3%.
CC(=O)N=c1c(C#N)cc2c(=O)n3ccccc3nc2n1CCCOC(C)C was read as HT1080 IDH1KD tx 23%, SW480 rereplic 16µM*, HT1080-NT tox 1%, KB-V1 MDR tox inactive, KB-3-1 cytotox inactive and MCF10A rereplic inconclusive.
`COc1ccc(N2CCN(C(=O)CCNS(=O)(=O)c3ccc(Br)s3)CC2)cc1` gave HT1080 IDH1KD tx -2%[9.24 µM], SW480 rereplic -5%, HT1080-NT tox -3%, KB-V1 MDR tox 13µM*, KB-3-1 cytotox inconclusive and MCF10A rereplic 3%.
For O=C(NCc1ccccn1)C1CCCN(S(=O)(=O)c2cc(Cl)ccc2Cl)C1 (configuration not stated) the results were HT1080 IDH1KD tx 5.8µM*, SW480 rereplic inconclusive, HT1080-NT tox 5.8µM*, KB-V1 MDR tox 0.73µM*, KB-3-1 cytotox inconclusive and MCF10A rereplic 0.73µM*.
`COc1ccc(/C=N/NC(=O)c2cc3cc(OC)c(OC)cc3[nH]2)cc1` gave HT1080 IDH1KD tx 8%, SW480 rereplic -3%, HT1080-NT tox -1%, KB-V1 MDR tox inactive, KB-3-1 cytotox inactive and MCF10A rereplic -7%.
Cc1nc2ccccc2n1/N=C/c1ccc([N+](=O)[O-])s1 was read as HT1080 IDH1KD tx inconclusive, SW480 rereplic inconclusive, HT1080-NT tox inconclusive, KB-V1 MDR tox 12µM*, KB-3-1 cytotox inconclusive and MCF10A rereplic 18µM*.
`CCOC(=O)C1=C(C)NC(=O)NC1c1ccc(-c2ccc(Cl)cc2)o1` (configuration not stated) gave HT1080 IDH1KD tx inconclusive, SW480 rereplic 1%, HT1080-NT tox -24%, KB-V1 MDR tox 21µM*, KB-3-1 cytotox inconclusive and MCF10A rereplic inconclusive.

Source: PubChem
